Test systems include T-47D breast; BT-549 breast; MDA-MB-435 melanoma; SW-620 colon; MCF7 breast; HCT-116 colon; HCC-2998 colon; KM12 colon.
Common to all, as to experiment: NCI-60 one-dose screen, 48 h (100 = growth as untreated, 0 = no growth, -100 = all killed)
Details in all cases: 10 µM unless noted

Compounds without any hit were thinned out: in the full panel of roughly 83,000, 20% have a hit.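 Single-dose data. Exposure time 48 hours. Values below 10 considered active.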 Values without a mark were called inactive. The source made the active and inactive calls.

Turning to `Cc1[nH]c(-c2ccc3cc[nH]c3c2)c2c1C(=O)CCCC2`, the growth in the test on T-47D breast is 32.1%; in the test with BT-549 breast it was 68.3%; in the test on MDA-MB-435 melanoma it was 25.2%; in the test with SW-620 colon, 73.9%; with MCF7 breast, 19.5%; in the test with HCT-116 colon it was 38.9%. Further, the growth in the test with HCC-2998 colon was 57.7%; in the test with KM12 colon it was 47.8%.
Take `O=C1c2ccccc2OC=C(c2ccccc2)N1CCCCNc1ccc(S(=O)(=O)Nc2ncccn2)cc1`: the growth in the test on T-47D breast was 88.8%; in the test on BT-549 breast, 100%; with MDA-MB-435 melanoma it was 105%; in the test with SW-620 colon, 99.3%; in the test on MCF7 breast, 93.7%; in the test with HCT-116 colon, 96.1%. Besides, the growth in the test with HCC-2998 colon was 111%; with KM12 colon it was 97.5%.
In the case of `CN1CCN=C1c1ccc(NC(=O)c2ccc(C(=O)Nc3ccc(C4=NCCN4C)cc3)cc2)cc1`, the growth with T-47D breast was 86.7%; in the test with BT-549 breast, 97.5%; in the test with MDA-MB-435 melanoma, 108%; in the test with SW-620 colon, 102%; with MCF7 breast, 76.5%; in the test on HCT-116 colon, 91.1%. For the same molecule, the growth with HCC-2998 colon was 112%; with KM12 colon, 98.7%.
With `Cc1ccc(/C=C2\SC(=S)N(CC(=O)NCCCN3CCOCC3)C2=O)cc1`, the growth was 90.4% in the test with T-47D breast; 102% in the test with BT-549 breast; 99.4% in the test on MDA-MB-435 melanoma; 103% with SW-620 colon; 91.5% in the test with MCF7 breast; 100% in the test with HCT-116 colon. Also, the results for the growth in the test on HCC-2998 colon and in the test with KM12 colon were 102% and 105%, respectively.
As to `Cn1nc(N)c2cc([C@@H]3Nc4ccc5[nH]ncc5c4[C@H]4C5CCC(C5)[C@@H]34)ccc21` (stereo not given in full), the growth is 43.6% with T-47D breast; 38% with BT-549 breast; -66.6% (active) in the test with MDA-MB-435 melanoma; 22.4% in the test on SW-620 colon; 18.8% in the test with MCF7 breast; 14.5% in the test on HCT-116 colon. The growth in the test on HCC-2998 colon was 18%; in the test with KM12 colon it was 16.6%.
Take `CN(C)S(=O)(=O)c1ccc(S(=O)(=O)Nc2cccc(Cl)c2N2CCCCC2)cc1`: the growth in the test with T-47D breast was 67.4%; with BT-549 breast, 88.4%; in the test on MDA-MB-435 melanoma, 92.3%; with SW-620 colon it was 97.1%; in the test with MCF7 breast it was 84.1%; with HCT-116 colon, 61.6%. The growth in the test on HCC-2998 colon and with KM12 colon was 94.5% throughout.
As to `O=C(N(c1ccccc1)c1ccccc1)n1ccc2nc(Cl)nc(Cl)c21`, the growth with T-47D breast was 34.2%; in the test with BT-549 breast, 47.2%; in the test with MDA-MB-435 melanoma, 37.9%; in the test on SW-620 colon it was 51.1%; in the test with MCF7 breast, 32.5%; in the test on HCT-116 colon, 49.6%. The growth was 91.5% in the test with HCC-2998 colon and 55.7% with KM12 colon.
Turning to `CCOC(=O)c1csc(NC(=O)COc2cccc(/C=C3\CSc4ccccc4C3=O)c2)n1`, the growth in the test with T-47D breast was 73.8%; with BT-549 breast, -88% (active); with MDA-MB-435 melanoma, 17.9%; in the test with SW-620 colon, -65.5% (active); in the test with MCF7 breast it was 2.02% (active); in the test on HCT-116 colon it was 4.95% (active). Also, the growth was -31.8% (active) with HCC-2998 colon and -64.4% (active) in the test with KM12 colon.
For `O=C(C(=O)c1ccc2c(c1)OCO2)c1ccc2c(c1)OCO2`, the growth with T-47D breast was 113%; in the test on BT-549 breast, 101%; with MDA-MB-435 melanoma, 114%; with SW-620 colon it was 90.6%; in the test with MCF7 breast, 102%; in the test on HCT-116 colon, 101%. The results for the growth in the test on HCC-2998 colon and with KM12 colon were 114% and 98.1%, respectively.
With `Oc1ccc(N=Cc2ccccc2O)cc1`, the growth in the test on T-47D breast is 89.4%; in the test with BT-549 breast it was 78.3%; with MDA-MB-435 melanoma, 110%; in the test with SW-620 colon, 99.1%; in the test on MCF7 breast it was 92.8%; in the test on HCT-116 colon it was 98.8%. Also, the growth in the test with HCC-2998 colon was 116%; in the test on KM12 colon it was 88.8%.
As for `Cc1nn(-c2ccc(F)cc2)c2ncnc(Oc3ccc(NC(=O)Nc4ccc(Cl)c(C(F)(F)F)c4)cc3)c12`, the growth with T-47D breast is 94.6%; in the test with BT-549 breast, 111%; in the test on MDA-MB-435 melanoma it was 104%; in the test with SW-620 colon, 100%; in the test on MCF7 breast it was 96.2%; in the test with HCT-116 colon, 102%. The growth in the test on HCC-2998 colon was 99.2%; in the test with KM12 colon, 108%.
With `C=C(C)[C@@H]1CC[C@]2(C(=O)OC)CC[C@]3(C)[C@H](CC[C@@H]4[C@@]5(C)C/C(=C/c6cccc(I)c6)C(=O)C(C)(C)[C@@H]5CC[C@]43C)[C@@H]12`, the growth in the test with T-47D breast is 93.6%; in the test on BT-549 breast it was 101%; in the test with MDA-MB-435 melanoma it was 96.6%; with SW-620 colon it was 101%; in the test on MCF7 breast it was 89.2%; in the test with HCT-116 colon, 95.4%. For the same molecule, the growth with HCC-2998 colon is 99.7%; with KM12 colon it was 101%.
For the molecule `CCCCN(CCCC)CCCn1c(-c2ccccc2)ccc1-c1ccccc1`, the growth is 67.4% with T-47D breast; 74.1% in the test with BT-549 breast; 85.7% with MDA-MB-435 melanoma; 65.1% in the test with SW-620 colon; 58.4% in the test on MCF7 breast; 34.1% with HCT-116 colon. Also, the values for the growth with HCC-2998 colon and in the test with KM12 colon were 59.9% and 61.7%, respectively.
`CSc1ccc(SC2c3ccc(C)cc3Oc3nc(N)c(C#N)c(N)c32)cc1` (stereo not given): the growth in the test on T-47D breast is -45.1% (active); in the test on BT-549 breast, -87.2% (active); in the test on MDA-MB-435 melanoma, -86.7% (active); in the test with SW-620 colon, -68.1% (active); in the test on MCF7 breast it was -52.2% (active); in the test on HCT-116 colon, -83.3% (active). In addition, the growth in the test with HCC-2998 colon was -88.2% (active); in the test on KM12 colon it was -42.3% (active).
For the molecule `CC(=O)O[C@H]1CC[C@]2(C)[C@H]3CC=C4[C@@H]5CC(C)(C)CC[C@]5(C(=O)NCCNCCNCCN)CC[C@@]4(C)[C@]3(C)CC[C@H]2C1(C)C`, the growth in the test on T-47D breast is -15.1% (active); in the test on BT-549 breast, 87.2%; in the test with MDA-MB-435 melanoma it was 9.05% (active); with SW-620 colon, -83.1% (active); in the test with MCF7 breast it was -85.9% (active); in the test with HCT-116 colon, -80.8% (active). Further, the growth was 1.19% (active) with HCC-2998 colon and 85.3% in the test with KM12 colon.
